Sampled rows, rich in hits. Any-hit rate of the full collection: about 19%.
IL1B secr inh: inflammasome signaling inhibition, IL-1 beta readout. THP-1 LPS/ATP IL-1B secretion, AlphaLISA, 16 h; stronger effect = lower value. activity change, % at 57.5 µM. actives 4.7% (n = 360,000). AID 743279; in the data active means activity change below about -50%; inconclusive means mostly about -30% to -49%
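Secreted IL-1B measured by AlphaLISA bead assay after 16 h compound exposure of THP-1 cells; compounds (final up to 57.5 uM) added 1 h before LPS (250 ng/mL) and ATP (1.25 mM) stimulation; lower signal means less secretion.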
TDP1 cell noCPT: qHTS for Inhibitors of human tyrosyl-DNA phosphodiesterase 1 (TDP1): qHTS in cells in absence of CPT; DT40 Tdp1-/- hTDP1 cells, no CPT, ATP luminescence, 48 h; Potency, µM (titrated, usually from 46.2 µM), for inactives: at the highest dose activity change, negative = growth inhibition, usual class: inhibitors; actives 15% (n = 420,000); AID 686978, 2013; further: potency means the concentration at half of the fitted maximal effect; nearly all actives have a fitted effect of over 55% in size
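No-CPT arm: Tdp1-/-;hTDP1 DT40 cells (400/well) plus compounds, incubated ≥48 hr at 37 °C. Readout CellTiter-Glo luminescence.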
HT1080 IDH1KD tx: kills HT-1080 cells with IDH1 knockdown. actives 2% (n = 360,000). AID 686971. HT-1080 IDH1 knockdown viability, ATP luminescence, 48 h. Potency, µM (series often up to 46.1 µM), for inactives: at the top dose activity, negative = toxicity, most hits filed as cytotoxic;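 further: potency means the concentration at half of the fitted maximal effect; 0% = DMSO wells and -100% = cell-free medium wells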
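Assay cells: HT-1080 with IDH1 knockdown, 750 per well, RPMI/5% FBS. Exposure: 48 h at 37 °C following 2 h pre-incubation. Read: CellTiter-Glo luminescence; fitted concentration-response, curve class assigned.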
TDP1 cell CPT: growth inhibition of DT40 Tdp1-/-;hTDP1 cells with camptothecin (screen for TDP1 inhibitors) | Potency, µM (titrated, usually from 46.2 µM), for inactives: at the highest dose activity change, negative = growth inhibition, actives largely listed as inhibitors | AID 686979 | actives 12% (n = 420,000) | chicken DT40 Tdp1-/-;hTDP1 cells + 20 nM CPT, ATP luminescence, 48 h; further: potency means the concentration at half of the fitted maximal effect; nearly all actives have a fitted effect of over 55% in size
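Chicken DT40 Tdp1-/- cells complemented with human TDP1, 400 cells/well, exposed to compounds plus 20 nM camptothecin for at least 48 h at 37 C; viability read as ATP content by CellTiter-Glo luminescence.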
HT1080NT lethal: kills 2HG-producing HT-1080-NT fibrosarcoma cells; actives 1.6% (n = 360,000); HT-1080-NT fibrosarcoma viability, CellTiter-Glo ATP luminescence, 48 h; Potency, µM (series often up to 46.1 µM), without a hit: at the highest dose activity, negative = less viability, usual class: cytotoxic; AID 686970;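 further: NT is the 2HG producing partner of a matched IDH1 knockdown line; potency means the concentration at half of the fitted maximal effect; 0% = DMSO-treated cells and -100% = media-only wells without cells; nearly all actives have a fitted effect of over 55% in size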
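Toxicity toward the 2HG-producing NT line was scored as %Activity, normalised to DMSO and no-cell wells, from CellTiter-Glo luminescence after 48 hours' treatment.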
Active calls of the source: *; ? = inconclusive; · = not tested or not shown; [ ] = another dose, or the depositor's remark. Unless noted, the call rests on the fitted dose curve; in most records, active means well fitted curve in the direction sought with a large enough effect; inconclusive means small, poorly fitted or top-dose-only effect, or another doubt; inactive means no such curve, though single readings can be large; an effect the other way counts as inactive or inconclusive. Unless noted, on the % scale 0 is the no-effect control and ±100 the full control effect.

SMILES	IL1B secr inh	TDP1 cell noCPT	HT1080 IDH1KD tx	TDP1 cell CPT	HT1080NT lethal
CN(c1ccccc1)S(=O)(=O)c1cccc(NC(=O)C2=NN(c3ccccc3)C(=O)CC2)c1	25	13µM*	-16%	?	-13%
CCn1c(CN2CCN(c3ccc(Cl)cc3)CC2)nc2ccccc21	-13	?	-21%	?	-8%
Cc1ccccc1C(=O)Nc1ccc(S(=O)(=O)NCC2CCCO2)cc1 (stereo not drawn)	6	13µM*	-1%	10µM*	6%
O=C(CSC1=Nc2ccccc2C2CC=NN12)Nc1ccc(F)c(F)c1F (stereo not drawn)	17	5%	-11%	?	-5%
CC1Cc2ccccc2N1C(=O)C1CCCN(S(=O)(=O)c2cccc3cccnc23)C1 (stereo not drawn)	19	13µM*	-14%	13µM*	-9%
CCN(CC)CC(O)CCCCCCCCC(=O)OC (stereo not drawn)	-2	-8%	6%	1%	7%
CCOc1ccccc1C(=O)N1CCN(c2cccc(Cl)c2)CC1	45	0.16µM*	0.11µM*	0.037µM*	0.25µM*
Cc1cc(SCC(=O)N/N=C/c2ccc(O)c(O)c2)nc2ccccc12	10	?	?	?	-29%
CC(C)N1CCCC(C)(C(=O)Nc2nccc3ccccc23)C1 (stereo not drawn)	24	9%	2%	4%	21%
Cc1cc2oc3ccc(NCCCN4CCOCC4)cc3c(=O)c2cc1C	-6	13µM*	18%	10µM*	18%
COc1cc(-c2nc3cnccn3c2Nc2ccccc2)ccc1O	156	18µM*	-24%	23µM*	-9%
Cc1ccccc1-c1nn2c(=O)cc(CN3CCN(S(=O)(=O)c4ccc(Cl)cc4)CC3)nc2s1	·	?	·	-29%	·
CC(C)NC(=O)c1ccc(Cn2c(SCc3ccc(F)cc3)nc3cccnc32)cc1	·	-29%	·	-29%	·
CC(C)Cc1ccc(CN2CCCC(NC(=O)CCn3cnnn3)C2)cc1 (stereo not drawn)	-60*	?	-2%	?	-6%
COc1ccc(CNC(=O)c2c3c(nc4ccccc24)C(=O)N(C2CCCCC2)C3)c(OC)c1	·	3%	·	-2%	·
NC1=NC(c2ccc(Cl)cc2)N(c2ccc(S(N)(=O)=O)cc2)C(N)=N1 (stereo not drawn)	-21	-5%	6%	5%	2%
Cc1ccc(C2(CCNC(C)c3cccs3)CCOC(C(C)C)C2)cc1 (stereo not drawn)	-81*	?	?	-95%	16µM*
CN1CCN(NC(=O)/C=C/c2cccc(Cl)c2)CC1	3	17%	-7%	4%	-9%
Cc1ccc(S(=O)(=O)Cc2ccc(C(=O)N3CCN(c4cccc(Cl)c4)CC3)o2)cc1	·	0.65µM*	·	0.65µM*	·
O=C(NN=Cc1ccc2c(c1)OCO2)NN=Cc1ccc2c(c1)OCO2	-89*	?	-30%	2%	-23%
COc1ccc2c(c1)-c1nc(-n3ncc(C(=O)NC[C@@H]4CCCN5CCCC[C@H]45)c3C)ncc1CC2	·	9.2µM*	·	?	·
COC(=O)c1ccc2c(=O)[nH]c(COC(=O)c3c(-c4ccccc4)noc3C)nc2c1	11	-29%	-8%	?	8%
Cc1ccccc1C(=O)N/N=C/c1ccc([N+](=O)[O-])s1	-65*	13µM*	8.9µM*	16µM*	20µM*
O=C(/C=C/c1ccccc1)NC(=S)NNC(=O)Cc1cccs1	39	18µM*	?	?	?
Cc1ccccc1NC(=O)/C(C#N)=C\c1cn(CC(=O)O)c2ccccc12	-12	-8%	11%	3%	15%
SMILES	IL1B secr inh	TDP1 cell noCPT	HT1080 IDH1KD tx	TDP1 cell CPT	HT1080NT lethal
OC[C@@H]1CN(Cc2ccc3c(c2)OCO3)C[C@H](n2cnc3c(N4CCN(c5ccccc5)CC4)ncnc32)O1	-1	?	-20%	18µM*	7%
O=C(O)c1ccc2c(c1)C(=O)N(N1C(=O)c3ccccc3C1=O)C2=O	28	-17%	25%	1%	11%
CCCCn1c(N)c(N(CC(C)C)C(=O)CSCC(=O)Nc2ccc(C)cc2)c(=O)[nH]c1=O	-13	-2%	8%	-6%	-3%
O=C(CN1C(=O)c2ccccc2C1=O)C(O)CN1C(=O)c2ccccc2C1=O (stereo not drawn)	43	-14%	21%	-12%	?
CC1(C(=O)Nc2ccc3c(c2)OCCO3)CN(S(C)(=O)=O)CC(=O)N1CCc1ccccc1F (stereo not drawn)	-8	-20%	-7%	-18%	0%
Cc1ccc(-c2cc(-c3c(C)nn(C)c(=O)c3N)[nH]n2)cc1	0	9.2µM*	2%	16µM*	3%
COc1ccc(-c2ccc3c(c2)C2CC3CCN2C(=O)OCc2ccccc2)cc1 (stereo not drawn)	29	?	-27%	16µM*	-11%
CCOC(=O)CSC1=C(C#N)C(c2ccccc2)C(C(C)=O)=C(C)N1 (stereo not drawn)	?	-10%	3%	-25%	10%
O=C(/C=C/c1ccc(F)cc1)N1CCCc2ccccc21	?	18µM*	0%	?	-11%
Oc1ccc(C[C@@H](CN2CCCC2CN2C(=S)NC[C@@H]2Cc2ccccc2)N2C[C@H](Cc3ccccc3)N(CC3CCCCCC3)C2=S)cc1 (stereo partly drawn)	-8	?	-15%	?	-3%
CCc1nc2ccc(C(=O)Nc3cccc(OCC(=O)N(C)C)c3)cn2c1N(C)C(=O)c1ccncc1	11	0%	0%	12%	12%
CC1(C(=O)Nc2cccc3ncccc23)CCN1C(=O)C1(c2ccccc2)CC1 (stereo not drawn)	19	-5%	23%	-5%	9%
CCOC(=O)c1c(NC(=O)CSc2nc3ccccc3c(=O)n2-c2ccccc2)sc(C(C)=O)c1C	26	-9%	-2%	-14%	-2%
O=[N+]([O-])c1cc(Cl)c(Cl)c(Cl)c1Cl	-93*	?	20%	-17%	0%
COC(=O)c1ccc(/C=C2\SC(=S)N(CCCC(=O)N3CCOCC3)C2=O)cc1	-8	7%	-5%	-3%	0%
CCN(CC1CCCN(CCc2cccc(OC)c2)C1)C(=O)c1ccoc1 (stereo not drawn)	8	-2%	-12%	10%	2%
Cc1ccccc1Oc1ccc2c(c1)[C@@H]1C[C@H](N(C)C(=S)Nc3ccc(F)cc3)[C@H]([C@H](C)O)C(=O)N1CC2	?	?	?	21µM*	?
CN(C)S(=O)(=O)c1ccc(Cl)c(C(=O)NC2CCCCCCC2)c1	-4	?	?	?	2%

Source: PubChem (National Center for Advancing Translational Sciences (NCATS))
